Reference: PubChem BioAssay (NCATS)
Records with an inconclusive call do not appear. Calls of active or inactive are those of the source. Unless noted, calls follow the shape of the dose curve; as a rule, active = well fitted curve in the direction sought with a large enough effect; inconclusive = small, poorly fitted or top-dose-only effect, or another doubt; inactive = no such curve, though single readings can be large; an effect the other way counts as inactive or inconclusive.

Experiments:
[1] = biological target: Cytochrome P450 2D6 (Homo sapiens) (UniProt P10635); test: Cytochrome P450 family 2 subfamily D member 6 (CYP2D6) small molecule antagonists: luciferase biochemical (cell-free) qHTS assay (AID 1645840; active = well fitted curve in the direction sought with a large enough effect in the repeat runs; an effect the other way counts as inactive or inconclusive; also: nearly all actives have a fitted effect of over 55% in size; also: potency is read from the fitted curve at half-maximal effect; as to activity change, negative = inhibition: % is scaled to controls: 0 for no effect and ±100 for the full control effect); details: P450-Glo CYP2D6 enzyme, luciferin luminescence, 1 h; series mostly up to 57.4 µM
Cytochrome P450 2D6 (Homo sapiens), sequence (P10635 whole entry, looked up): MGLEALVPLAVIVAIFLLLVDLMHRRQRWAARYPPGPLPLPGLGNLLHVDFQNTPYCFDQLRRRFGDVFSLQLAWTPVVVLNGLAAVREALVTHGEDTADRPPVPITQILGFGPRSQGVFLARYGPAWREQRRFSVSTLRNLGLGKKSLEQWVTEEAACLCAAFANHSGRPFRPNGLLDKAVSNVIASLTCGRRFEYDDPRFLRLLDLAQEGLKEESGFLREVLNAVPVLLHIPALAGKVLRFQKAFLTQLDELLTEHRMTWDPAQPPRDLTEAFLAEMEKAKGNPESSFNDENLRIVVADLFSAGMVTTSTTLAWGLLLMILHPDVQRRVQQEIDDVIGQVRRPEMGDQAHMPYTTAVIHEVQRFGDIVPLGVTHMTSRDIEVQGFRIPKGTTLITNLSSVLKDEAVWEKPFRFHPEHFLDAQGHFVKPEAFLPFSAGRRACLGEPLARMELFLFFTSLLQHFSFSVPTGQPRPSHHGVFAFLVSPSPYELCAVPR
How it was run: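 P450-Glo luminescent screen: recombinant CYP2D6 enzyme–proluciferin substrate mix preincubated with compound 10 min at room temperature, then NADPH regeneration added for 1 h at room temperature. Detection reagent added for 20 min; luciferin light read as relative luminescence units.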

[2] = Primary qHTS for inhibitors of nuclear receptor binding SET domain protein 2 (NSD2) in an isogenic RCH-ACV NSD2 p.E1099K mutant (9B) (AID 1645876); details: RCH-ACV NSD2 E1099K (9B) viability, CellTiter-Glo, 72 h; series mostly up to 44.9 µM; also: nearly all actives have a fitted effect of over 70% in size; also: potency is read from the fitted curve at half-maximal effect
[3] = Primary qHTS for inhibitors of nuclear receptor binding SET domain protein 2 (NSD2) in an RCH-ACV wild type WT cells (2C) (AID 1645877); details: RCH-ACV (leukaemia line) NSD2 WT (2C) viability, CellTiter-Glo, 72 h; series mostly up to 44.9 µM; also: nearly all actives have a fitted effect of over 70% in size; also: potency is read from the fitted curve at half-maximal effect
[4] = biological target: Cytochrome P450 2C9 (Homo sapiens) (UniProt P11712); test: Cytochrome P450 family 2 subfamily C member 9 (CYP2C9) small molecule antagonists: luciferase biochemical (cell-free) qHTS assay (AID 1645842; active = well fitted curve in the direction sought with a large enough effect in the repeat runs; an effect the other way counts as inactive or inconclusive; also: potency is read from the fitted curve at half-maximal effect; nearly all actives have a fitted effect of over 55% in size); details: P450-Glo CYP2C9 enzyme assay, luciferin luminescence; series mostly up to 57.4 µM
Cytochrome P450 2C9 (Homo sapiens), sequence (P11712 whole entry, looked up): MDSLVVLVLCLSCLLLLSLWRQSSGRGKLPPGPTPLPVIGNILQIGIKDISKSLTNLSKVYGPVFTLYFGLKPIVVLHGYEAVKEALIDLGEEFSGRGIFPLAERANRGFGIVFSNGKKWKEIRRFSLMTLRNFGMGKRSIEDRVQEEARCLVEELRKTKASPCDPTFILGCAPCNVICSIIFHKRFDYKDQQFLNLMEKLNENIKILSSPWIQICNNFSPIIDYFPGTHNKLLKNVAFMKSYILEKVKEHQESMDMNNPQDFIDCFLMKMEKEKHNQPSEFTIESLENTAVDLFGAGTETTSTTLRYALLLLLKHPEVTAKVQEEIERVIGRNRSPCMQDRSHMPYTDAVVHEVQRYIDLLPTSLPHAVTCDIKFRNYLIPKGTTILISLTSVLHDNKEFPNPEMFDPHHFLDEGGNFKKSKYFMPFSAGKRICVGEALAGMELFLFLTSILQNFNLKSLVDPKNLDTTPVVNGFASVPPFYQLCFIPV
How it was run: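 Luminescence, after 20 min with luciferin detection reagent, reflected CYP2C9 turnover during a 1 h NADPH-driven reaction at 37C. Enzyme-substrate mix contained 0.4% bovine serum albumin and was preincubated with compound 10 min at room temperature.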

[5] = biological target: Catechol O-methyltransferase (Homo sapiens) (UniProt P21964); test: Confirmatory Screen for Target Class Profiling of Small Molecule Inhibitors of Methyltransferases (AID 1745852); details: MTase-Glo luminescence, SAH detection, recombinant enzyme; measured here: COMT max response; stronger effect = lower value; as to activity change, negative = inhibition: % is scaled to controls: 0 for no effect and ±100 for the full control effect
Catechol O-methyltransferase (Homo sapiens), sequence (P21964 whole entry, looked up): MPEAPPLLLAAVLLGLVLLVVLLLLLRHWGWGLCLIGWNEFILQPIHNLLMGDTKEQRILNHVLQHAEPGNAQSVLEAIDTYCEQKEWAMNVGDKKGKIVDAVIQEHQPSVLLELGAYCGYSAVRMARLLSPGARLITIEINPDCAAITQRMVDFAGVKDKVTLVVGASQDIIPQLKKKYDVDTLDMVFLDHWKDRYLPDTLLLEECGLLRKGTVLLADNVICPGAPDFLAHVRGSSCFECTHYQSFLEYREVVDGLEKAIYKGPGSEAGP

[6] = biological target: Guanidinoacetate N-methyltransferase (Homo sapiens) (UniProt Q14353); test: as above; details: MTase-Glo luminescence, SAH detection, recombinant enzyme; activity change, negative = inhibition: at 57.3 µM (top of the series) unless noted; series mostly up to 57.3 µM
[7] = biological target: Nicotinamide N-methyltransferase (Homo sapiens) (UniProt P40261); test: as above; details: MTase-Glo luminescence, SAH detection, recombinant enzyme; measured here: NNMT max response; stronger effect = lower value
Nicotinamide N-methyltransferase (Homo sapiens), sequence (P40261 whole entry, looked up): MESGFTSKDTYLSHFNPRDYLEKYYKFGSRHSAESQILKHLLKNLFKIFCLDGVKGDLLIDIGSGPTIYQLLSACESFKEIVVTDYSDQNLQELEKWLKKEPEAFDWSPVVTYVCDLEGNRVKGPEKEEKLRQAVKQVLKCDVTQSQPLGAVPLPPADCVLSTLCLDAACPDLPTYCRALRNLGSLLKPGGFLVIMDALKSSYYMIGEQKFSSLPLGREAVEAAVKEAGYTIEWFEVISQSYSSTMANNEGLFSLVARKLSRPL

[8] = biological target: Phenylethanolamine N-methyltransferase (Homo sapiens) (UniProt P11086); test: as above; details: MTase-Glo luminescence, SAH detection, recombinant enzyme; measured here: PNMT max response; stronger effect = lower value
Phenylethanolamine N-methyltransferase (Homo sapiens), sequence (P11086 whole entry, looked up): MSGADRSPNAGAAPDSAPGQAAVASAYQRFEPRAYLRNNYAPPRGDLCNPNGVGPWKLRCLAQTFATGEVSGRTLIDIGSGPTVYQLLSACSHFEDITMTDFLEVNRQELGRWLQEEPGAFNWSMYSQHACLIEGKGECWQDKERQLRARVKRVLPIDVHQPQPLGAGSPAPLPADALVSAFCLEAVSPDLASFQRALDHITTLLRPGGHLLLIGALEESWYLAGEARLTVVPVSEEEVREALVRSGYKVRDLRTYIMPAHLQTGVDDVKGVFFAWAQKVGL

## CC(=O)NC[C@H]1CN(c2ccc(N3CCSCC3)c(F)c2)C(=O)O1
[1]
  Potency: inactive
[2]
  Potency: inactive
[3]
  Potency: inactive

## COc1ccc2nccc(C(=O)CC[C@@H]3CCN(CC#Cc4cc(F)cc(F)c4F)C[C@@H]3C(=O)O)c2c1
[4]
  Potency: 7.56 µM (active)

## Cc1ccc(-c2cn3c4c(sc3n2)CCCC4)cc1
[4]
  Potency: 16.9 µM (active)

## O=c1[nH]c2ccccc2n1CCN1CCN(c2cccc(C(F)(F)F)c2)CC1
[1]
  Potency: 7.56 µM (active)
[3]
  Potency: inactive

## COC(=O)c1sccc1S(=O)(=O)Nc1ccc(Nc2ccccc2)cc1OC
[4]
  Potency: 2.39 µM (active)

## CN1CCN(C(=O)CN[C@@H]2C[C@H]2c2ccc(OCc3ccccc3)cc2)CC1
[1]
  Potency: 10.7 µM (active)
[3]
  Potency: 20.5 µM (active)

## COc1ccc2c(c1O[C@H]1CCNC1)CCC2
[1]
  Potency: 16.9 µM (active)
[2]
  Potency: inactive
[3]
  Potency: inactive

## O=c1cc(OCc2ccc(F)cc2)ccn1-c1ccc(OCCN2CCCC2)cc1
[1]
  Potency: 16.9 µM (active)
[2]
  Potency: 23 µM (active)
[3]
  Potency: 8.17 µM (active)

## c1ccc(-c2ccc(CNc3nc(-c4ccccn4)nnc3-c3ccccc3)cc2)cc1
[1]
  Potency: 2.68 µM (active)
[2]
  Potency: 2.95 µM (active)
[3]
  Potency: 2.95 µM (active)

## Cc1[nH]c2ccccc2c1CCNC(=O)c1cccs1
[1]
  Potency: 23.9 µM (active)
[2]
  Potency: inactive
[3]
  Potency: inactive

## CC[N+]1(C/C2=C/CCCCCC2)CCC(NC(=O)C2c3cc(Cl)ccc3Oc3ccc(Cl)cc32)CC1 (stereo not given)
[1]
  Potency: 0.425 µM (active)
[2]
  Potency: 23 µM (active)
[3]
  Potency: 18.3 µM (active)
[5]
  activity: -37.4%
[6]
  activity change, negative = inhibition: 0%
[7]
  activity: -28%
[8]
  activity: -2.38%

## CC1=C(C(=O)Nc2cc(Cl)ccc2Cl)C(c2ccco2)C2=C(CCCC2=O)N1 (stereo not given)
[4]
  Potency: 1.07 µM (active)
